# Compound activity from PubChem.
# This is a sample that favours compounds with a hit; in the whole collection about 2.3% have one here.
# Mito fusion yeast: qHTS Assay for Small Molecule Inhibitors of Mitochondrial Division or Activators of Mitochondrial Fusion | S. cerevisiae fusion-defective mutant growth rescue, CellTiterGlo 48 h | Potency, µM (top dose mostly 46.1 µM), inactives show top-dose growth rescue (activation), usual class: activators | 320,000 tested, 0.23% active; also: potency is read from the fitted curve at half-maximal effect; % of control where 0% means no effect; nearly all actives have a fitted effect of over 45% in size
#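 Yeast fusion mutant, YPEG (non-fermentable carbon), compound, 48 h at 37C non-permissive; CellTiterGlo added, 10 min RT, luminescence read. Rescued growth = division inhibition.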
# Nrf2 activator: qHTS of Nrf2 Activators. AREc32 ARE-luciferase reporter (MCF7-derived line), luminescence, 24 h. Potency, µM (titrated, usually from 46.1 µM), for inactives: top-dose activation, actives largely listed as activators. 410,000 tested, 0.31% active; also: potency is read from the fitted curve at half-maximal effect; % of control where 0% means no effect; nearly all actives have a fitted effect of over 65% in size
#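 AREc32_Fluc, 1000 cells/well, OPTI-MEM + 5% FBS, o/n 37 deg C 5% CO2; 23 nL cpd by pin tool, 24 hr; Steady-Glo 30 min RT, luminescence.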
# miR-21 reporter: qHTS Assay for Modulators of miRNAs and/orActivators of miR-21. HeLa miR-21 FLuc reporter, luciferase, 48 h. Potency, µM (highest dose often 38.3 µM), without a hit: top-dose activity change, positive = activation, most hits filed as activators. 340,000 tested, under 10 active. AID 2288, 2010;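 also: % of control where 0% means no effect; miR-21 action dims this reporter so a rising signal means less miR-21 action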
#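 Luminescence from a firefly luciferase reporter carrying a miR-21 binding site downstream, stably expressed under a CMV promoter in HeLa cells that make miR-21 endogenously, reports miRNA modulation after 48 h compound exposure up to approximately 40uM final.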
# GRP78 ERSR act: qHTS for Inducers of the Endoplasmic Reticulum Stress Response (ERSR) in Human Glioma: qHTS; U87-MG GRP78 promoter luciferase reporter, 16 h; Potency, µM, inactives show at the top dose activation, actives largely listed as activators; 420,000 tested, 0.02% active; AID 602332, 2012; also: potency is read from the fitted curve at half-maximal effect; series mostly up to about 76 µM; % of control where 0% means no effect; nearly all actives have a fitted effect of over 35% in size
#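 Stably transfected U87-MG glioma cells carrying a GRP78-based luciferase sensor; 16 h compound incubation. Luminescence end-point read 10 min after Bright-Glo addition at room temperature.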
# Nrf2 inh: Nrf2 qHTS screen for inhibitors | A549 ARE-Fluc reporter, luciferase luminescence, 18-24 h | Potency, µM (highest dose often 46 µM), without a hit: top-dose activity change, negative = inhibition, actives largely listed as inhibitors | 360,000 tested, 2.1% active; also: potency is read from the fitted curve at half-maximal effect; % is scaled to controls: 0 for no effect and ±100 for the full control effect; nearly all actives have a fitted effect of over 60% in size
#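 Reporter: ARE-Fluc in A549. Exposure: 18-24 h, 37 °C, 5% CO2, 5% FBS OPTI-MEM. Readouts: fluorescent cytotoxicity (CellTiter-Fluor), then luminescent Nrf2 signal after BugLite.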
# A549 viability: Nrf2 qHTS screen for inhibitors: counterscreen for cytotoxicity. A549 ARE-Fluc cells, CellTiter-Fluor viability, 18-24 h. Potency, µM (top dose mostly 46 µM), for the others: top-dose activity change, negative = cytotoxicity, most hits filed as inhibitors. 390,000 tested, 0.16% active; also: potency is read from the fitted curve at half-maximal effect; % is scaled to controls: 0 for no effect and ±100 for the full control effect
#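 Cytotoxicity counterscreen: CellTiter-Fluor fluorescence was measured in A549 ARE_Fluc cells after 18-24 h of compound exposure in a concentration series. The subsequent BugLite luminescent read reports ARE-luciferase activity.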
# An asterisk follows results filed as active; ? = inconclusive; nt = no result shown; ! = a repeat was not active. Calls follow the shape of the dose curve; as a rule, active = well fitted curve in the direction sought with a large enough effect; inconclusive = small, poorly fitted or top-dose-only effect, or another doubt; inactive = no such curve, though single readings can be large; an effect the other way counts as inactive or inconclusive.
SMILES,Mito fusion yeast,Nrf2 activator,miR-21 reporter,GRP78 ERSR act,Nrf2 inh,A549 viability
CN1CCN(C(=O)Cn2ncc3c4ccccc4n(Cc4ccc(F)cc4)c3c2=O)CC1,nt,1%,9%,-2%,16%,-4%
COc1cc(OC)c(NC(=O)COCc2cc(-c3cccs3)on2)cc1Cl,nt,?,-4%,0%,0%,2%
Cc1ccc(-c2nn3c(C)nnc3c3ccccc23)cc1S(=O)(=O)NC(C)(C)CO,-4%,?,-22%,?,12µM*,?
O=C(Nc1c(O)c2ccccc2[nH]c1=O)c1ccco1,4%,10µM*,2%,17%,6%,2%
CCCNC(=S)N1CCN(c2nc(-c3ccc(C)cc3)cs2)CC1,-1%,4%,16%,-7%,23µM*,-16%
Cc1cc2c(cc1S(=O)(=O)Nc1ccc(C(C)C)cc1)OCCN2C,9%,7%,-4%,-1%,13µM*,-1%
CC(C)(C)c1ccc(Oc2ccc(NC(=O)c3cccs3)cn2)cc1,-3%,-1%,?,-5%,16µM*,-17%
CC(=O)NC(=S)Nc1cc(C(F)(F)F)ccc1N1CCOCC1,-7%,4%,1%,-2%,26µM*,3%
C=CCn1c(O)c(N=NC(=S)Nc2ccccc2F)c2ccccc21,0%,0%,25%,-4%,?,?
O=C(Nc1ccc(F)cc1)c1ccc(S(=O)(=O)NCC2CCCO2)cc1 (stereo not drawn),1%,-1%,17%,-3%,23µM*,23µM*
O=C(Oc1ccc(N2C(=O)CCC2=O)cc1)c1ccccc1Cl,-2%,-2%,-3%,-11%,?,-5%
O=C1NC[C@@H](Cc2cccc3ccccc23)N(CC2(c3ccccc3)CC2)C1=O,-1%,4%,-1%,-4%,21µM*,?
CCCCNC(=O)c1nc2ncc(Br)cn2n1,0%,0%,-6%,-2%,16%,12%
O=C(CCCN1CCC(O)(c2cccc(C(F)(F)F)c2)CC1)c1ccc(F)cc1,23µM*!,7%,nt,-2%,15%,-10%
COc1cc(C(=O)Nc2cccc(S(=O)(=O)N3CCCC3)c2)c([N+](=O)[O-])cc1OC,0%,-1%,nt,-4%,-1%,-2%
CC(=O)NC(Cc1c[nH]c2ccccc12)C(=O)Nc1ccc2c(c1)OCO2 (stereo not drawn),-2%,4%,-17%,9%,nt,-1%
O=C(c1ccco1)N1CCCC(N2CCN(c3cccc(C(F)(F)F)c3)CC2)C1 (stereo not drawn),8%,0%,21%,0%,?,-9%
COC(=O)c1cc(=O)n(Cc2ccco2)c(=Nc2ccc(F)c(Cl)c2)s1,25%,-5%,?,-12%,26µM*,?
Cc1cnc(CN(C)Cc2c(C(=O)N3CCCCCCC3)nc3ccc(Cl)cn23)[nH]1,-2%,0%,-5%,-3%,2%,-19%
Cc1cc(OC(=O)c2ccccc2Cl)cc(=O)n1C,1%,-2%,0%,5%,8.2µM*,3%
Nc1ccc(-c2nnn(CC(=O)N3CCCCC3)n2)cc1,-2%,0%,12%,-9%,?,14%
CS(=O)(=O)N(Cc1ccc(Cl)cc1)c1ccc(C(=O)Nc2cccnc2)cc1,7%,0%,14%,-1%,16µM*,-19%
COc1ccc(-c2cc(C3CCN(c4cc(Cl)nc(N)n4)CC3)[nH]n2)cc1,8%,0%,20%,0%,13µM*,?
Cc1ccccc1NC(=O)C(Cl)=C(Cl)Cl,-3%,24%,?,35µM*,-14%,0%
Cc1cc(C(=O)NC(C)C2CC2)c(Cl)cc1Cl (stereo not drawn),0%,-1%,-7%,-2%,1%,12%
CCOC(=O)c1sc2nc(CC(=O)OC)nc(NCc3ccc(F)cc3)c2c1C,4%,2%,-4%,-2%,10µM*,?
